Inconclusive results are not listed. The source made the active and inactive calls. Unless noted, no rule for the calls is given here.
Experiments:
[1] = qHTS profiling of the MIPE4 collection as inhibitors of Plasmodium falciparum (3D7) proliferation (AID 743344);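 also: scaled between DMSO vehicle wells and 0.29 µM artemisinin as full inhibition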; details: P. falciparum 3D7 in erythrocytes, SYBR Green DNA fluorescence, 72 h; at 28.5 µM unless noted
Summary of the method: (§1)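 Parasite DNA was quantified by SYBR Green I fluorescence (ex 485, em 535 nm) after overnight lysis in saponin/Triton buffer at room temperature. Cultures at 0.3% parasitemia and 2.5% hematocrit were first exposed to compound for 72 h at 37 C; signals were normalised to artemisinin (0.29 uM) and vehicle wells.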

[2] = qHTS profiling of the MIPE4 collection as inhibitors of Plasmodium falciparum (DD2) proliferation (AID 743345); details: P. falciparum Dd2 in erythrocytes, SYBR Green DNA, 72 h; at 28.5 µM unless noted
Summary of the method: as §1

[3] = qHTS profiling of the MIPE4 collection as inhibitors of Plasmodium falciparum (DD2) proliferation (Rep 2) (AID 743346); details: P. falciparum Dd2 in erythrocytes, SYBR Green DNA, 72 h; at 28.5 µM unless noted
Summary of the method: as §1

[4] = High-throughput drug toxicity screening in the BPDCN cell line Gen2.2 (AID 1224824); details: Gen2.2 BPDCN cells; at 45.8 µM (top of the series) unless noted;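 also: cells exposed to compounds for 48 h before reading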
Summary of the method: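 Readout is ATP luminescence from Gen2.2 cells after two days of drug exposure in serum-containing medium at 37 °C. Values express percent activity, with vehicle defining full signal and 9.2 uM bortezomib defining zero.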

[5] = High-throughput drug toxicity screening in the BPDCN cell line Cal-1 (AID 1224825); details: Cal-1 BPDCN cell viability, qHTS; at 45.8 µM (top of the series) unless noted
Summary of the method: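 CellTiter-Glo luminescence after 48 h compound exposure; percent activity scaled with DMSO as 100% and bortezomib (9.2 uM final) as 0%. Cal-1 cells seeded at 500/well in RPMI, 10% FBS, no phenol red.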

[6] = qHTS assay for measurement of the activity of small molecule inhibitors on Zika virus induced Caspase-3 activity in human iPSC derived neural progenitor cells (hNPCs) (AID 1224857; active = well fitted curve in the direction sought with a large enough effect; an effect the other way counts as inactive or inconclusive; also: % of control where 0% means no effect; nearly all actives have a fitted effect of over 65% in size)
Summary of the method: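 Values are percent inhibition of virus-induced caspase-3/7 signal, scaled between uninfected cells and ZIKV-infected cells. Infection used 2 FFU/cell for 6 h after 1 h compound exposure.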

[7] = qHTS assay for measurement of the activity of small molecule inhibitors on Zika virus induced Caspase-3 activity in human astrocytoma cells (AID 1224859; active = well fitted curve in the direction sought with a large enough effect; an effect the other way counts as inactive or inconclusive;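 also: plate controls were ZIKV-infected untreated cells for no effect and uninfected cells for full effect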)
Summary of the method: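 Compound added 1 h pre-infection; ZIKV 2 FFU/cell on SNB-19 cells, 6 h, 37 C/5% CO2. Caspase-Glo 3/7 luminescence; values as % inhibition of ZIKV-induced caspase activity.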

[8] = qHTS Screen of the MIPE 4.0 Collection Against Ewings Sarcoma (TC71) (AID 1259253; active = well fitted curve in the direction sought with a large enough effect; an effect the other way counts as inactive or inconclusive; also: nearly all actives have a fitted effect of over 40% in size; also: potency is read from the fitted curve at half-maximal effect)
Summary of the method: (§2)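 Dose series incubated 48 h with cells in RPMI plus 5% FBS, glutamine and penicillin/streptomycin; cell viability then quantified via CellTiter-Glo.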

[9] = qHTS Screen of the MIPE 4.0 Collection Against Ewings Sarcoma (EW8) (AID 1259255; active = well fitted curve in the direction sought with a large enough effect; an effect the other way counts as inactive or inconclusive; also: nearly all actives have a fitted effect of over 35% in size; also: potency is read from the fitted curve at half-maximal effect;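 as to viability: 100% = DMSO-treated cells and 0% = medium-only wells without cells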)
Summary of the method: as §2

[10] = qHTS profiling of the MIPE4 collection as inhibitors of Plasmodium falciparum (HB3) proliferation (AID 743347);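 also: plate controls were DMSO vehicle wells for no effect and artemisinin wells for full effect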; details: P. falciparum HB3 in erythrocytes, SYBR Green DNA, 72 h; at 28.5 µM unless noted
Summary of the method: as §1

[11] = qHTS Screen of the MIPE 4.0 Collection Against Ewings Sarcoma (TC32) (AID 1259256; active = well fitted curve in the direction sought with a large enough effect; an effect the other way counts as inactive or inconclusive; also: nearly all actives have a fitted effect of over 45% in size; also: potency is read from the fitted curve at half-maximal effect)
Summary of the method: as §2

[12] = qHTS profiling for inhibitors of Plasmodium falciparum (HB3) proliferation (AID 743324; active = well fitted curve in the direction sought with a large enough effect; an effect the other way counts as inactive or inconclusive;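 also: 100% = DMSO vehicle wells and 0% = artemisinin-treated control wells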); details: Plasmodium falciparum HB3 blood-stage proliferation; at 28.7 µM (top of the series) unless noted
Summary of the method: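 SYBR Green fluorescence (485 ex/535 em) of lysed cultures, incubated overnight at room temperature in the dark, quantifies parasite DNA. Infected erythrocytes at 0.3% parasitemia and 2.5% hematocrit were exposed 72 h; values normalized to DMSO and 0.29 uM artemisinin controls.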

[13] = Identifying Small Molecule Inhibitors of Pancreatic Cancer Stem Cells (A2780, Spheroid) (AID 1259357; active = well fitted curve in the direction sought with a large enough effect; an effect the other way counts as inactive or inconclusive;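 also: spheroids pre-formed over 14 days in stem cell medium on hydrogel; compound exposure lasted 48 h before the ATP luminescence read; 100% = DMSO treated cells and 0% = wells without cells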); details: Potency: A2780 spheroid viability
Summary of the method: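 Luminescent ATP readout (CellTiter-Glo) quantifies surviving cells after a 48 h drug incubation. Normalization uses DMSO wells as no inhibition and media-only wells as full inhibition; bortezomib served as positive control.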

[14] = Identifying Small Molecule Inhibitors of Pancreatic Cancer Stem Cells (SN12C, Adherent) (AID 1259358; active = well fitted curve in the direction sought with a large enough effect; an effect the other way counts as inactive or inconclusive;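 also: cell survival measured after 48 h of compound exposure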)
Summary of the method: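 Endpoint: ATP-based luminescence, 48 h drug exposure. Bortezomib at 9.2 uM final as full-kill control; DMSO vehicle as negative control; activity normalized between vehicle and cell-free wells.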

Row | SMILES | parasite growth, % of DMSO control [1] | parasite growth remaining, % of DMSO control (lower = more inhibition) [2] | parasite growth, % of control (lower = inhibition) [3] | cell viability, % of control (lower = more cytotoxic) [4] | viability (% of control) [5] | Potency [6] | Potency [7] | Potency [8] | Potency [9] | growth, % of control [10] | Potency [11] | remaining proliferation (% of control), lower = more inhibition [12] [%] | Potency [13] | Potency [14]
1 | CC[C@@H]([C@H](C)O)n1ncn(-c2ccc(N3CCN(c4ccc(OCC5CO[C@@](Cn6cncn6)(c6ccc(F)cc6F)C5)cc4)CC3)cc2)c1=O (some centres undefined) | 6.37% | 9.01% | 20.2% | 169% | 108% | inactive | inactive | inactive | inactive | – | – | – | – | –
2 | CC[C@H](CC#N)OC(=O)N[C@@H](C)c1cccc(NC(=O)Nc2ccc(-c3cnco3)c(OC)c2)c1 | 12.8% | – | 17.5% | 74.3% | 18.6% | inactive | inactive | 0.469 µM (active) | 0.469 µM (active) | 9.12% | 0.469 µM (active) | – | – | –
3 | CN1[C@H]2CC[C@H]1CC(OC(=O)c1c[nH]c3ccccc13)C2 (some centres undefined) | 53% | 26.8% | 19.2% | 99% | 111% | inactive | inactive | 18.7 µM (active) | 4.18 µM (active) | 22% | 3.32 µM (active) | – | – | –
4 | CCCCCCOC(=O)N=C(N)c1ccc(NCc2nc3cc(C(=O)N(CCC(=O)OCC)c4ccccn4)ccc3n2C)cc1 | 9.57% | 28.2% | 16% | 274% | 17.1% | inactive | inactive | 20.9 µM (active) | 8.33 µM (active) | 7.43% | 7.43 µM (active) | – | – | –
5 | CN1c2ccccc2C(=O)N2CCc3c([nH]c4ccccc34)C21 (centres undefined) | 94.3% | 103% | 90.2% | 54.1% | 97% | inactive | inactive | 23.5 µM (active) | inactive | 55% | 14.8 µM (active) | – | – | –
6 | CCOC(=O)[C@H](CCc1ccccc1)N[C@@H](C)C(=O)N1CCCC1C(=O)O (some centres undefined) | 53.7% | 91.5% | – | 190% | 76.8% | inactive | inactive | 16.6 µM (active) | – | 95.2% | 16.6 µM (active) | – | – | –
7 | O=C(O)CCC=CCC[C@@H]1[C@H](N2CCCCC2)[C@@H](O)C[C@@H]1OCc1ccc(-c2ccccc2)cc1 | 67.9% | 92.8% | 62.3% | 169% | 63% | inactive | inactive | inactive | – | 63% | inactive | – | – | –
8 | CNC(=O)c1cc(COc2nnc(Nc3ccc(Cl)cc3)c3ccoc23)ccn1 | 40.5% | 79.6% | 52.9% | 159% | 92.9% | inactive | inactive | inactive | inactive | – | – | 28.7 | inactive | inactive
9 | O=C(O)C1=NC(C(=O)O)CC(C=CN2c3cc(O)c(OC4OC(CO)C(O)C(O)C4O)cc3CC2C(=O)O)=C1 (centres undefined) | 93% | 104% | 76.3% | 267% | 136% | inactive | inactive | inactive | inactive | 92% | – | – | – | –
10 | CN(C)S(=O)(=O)c1ccc2c(c1)C(=Cc1cc3c([nH]1)CCCC3)C(=O)N2 | 22.9% | 22.5% | 30% | 119% | 35.3% | inactive | inactive | 9.35 µM (active) | 8.33 µM (active) | 8.5% | 3.72 µM (active) | – | – | –
11 | CN[C@@H]1CN(c2ccc3c(=O)c(C(=O)O)cn(-c4nccs4)c3n2)C[C@@H]1OC | 9.37% [at 9.64 µM] | 7.58% [at 9.64 µM] | 8.12% [at 9.64 µM] | 7.46% [at 23.2 µM] | 3.44% [at 23.2 µM] | inactive | inactive | 0.645 µM (active) | 0.323 µM (active) | 8.57% [at 9.64 µM] | – | – | – | –
12 | N=C1SC(=Cc2ccc(-c3ccc4c(c3)C(=O)NC4=O)o2)C(=O)N1c1ccc(Br)cc1 | 9.09% | 21.3% | – | 13.7% | 35.6% | inactive | inactive | 20.9 µM (active) | inactive | 9.17% | 18.7 µM (active) | – | – | –

From PubChem BioAssay (NCATS)
